This note sets out measurements from PubChem BioAssay AID686979 (National Center for Advancing Translational Sciences (NCATS), 2013).

The whole screen tested about 420,000 compounds, of which about 50,000 (12%) were called active. Where a call stands in place of a potency, no number is given. About 26% were inconclusive and are not listed. Calls come from the whole dose curve; as a rule, active = well fitted inhibition curve with a large enough effect; inconclusive = small, poorly fitted or top-dose-only effect; inactive = flat fitted curve, though single readings scatter. The full list was thinned out, with actives kept by preference.
Potency is the fitted concentration of half-maximal effect.

The nature of the experiment: qHTS for Inhibitors of human tyrosyl-DNA phosphodiesterase 1 (TDP1): qHTS in cells in presence of CPT. Note: nearly all actives have a fitted effect of over 55% in size. The following applies: chicken DT40 Tdp1-/-;hTDP1 cells + 20 nM CPT, ATP luminescence, 48 h; series mostly up to 46.2 µM. Put shortly: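 Cell growth measured by CellTiter-Glo luminescence after a minimum 48 h, 37 C compound exposure with 20 nM CPT in Tdp1-knockout DT40 cells stably expressing hTDP1, seeded 400/well; qHTS titration format.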
For orientation: qHTS replaces the single test concentration by a dilution series.
Regarding `O=C(CCc1ccccc1)Nc1nn[nH]n1`, the Potency entry was “inactive”.
As to `Cc1cccc(NC(=O)CSCC(=O)Nc2nnc(C3CC3)s2)c1`, the Potency result is “inactive”.
The same measure for `O=C(Nc1ccccc1-c1ccccc1)c1ccccc1[N+](=O)[O-]`: “inactive”; for `COc1cc(Cl)c(C)cc1NC(=O)COC(=O)c1cc(SC)ccc1Cl`: “inactive”.
For the compound `O=C(CSc1ccc(-c2ccccc2)nn1)NCC1CCCO1` (stereo not drawn), the Potency entry was “inactive”.
With `COc1ccc(N2CCC(CNC(=S)Nc3c(C)cccc3C)C2)cc1` (stereo not drawn), the Potency was 23.1 µM (active).
As for `Cc1ccc(C)c(NC(=O)C2CCCN2C(=O)OC(C)(C)C)c1` (stereo not drawn), the Potency result was “inactive”.
Turning to `O=C(NCC(c1cccnc1)N1CCc2ccccc21)c1cccc(C(F)(F)F)c1` (stereo not drawn), the Potency is 16.4 µM (active).
To `Cc1ccc(NC(=O)C(C)OC(=O)C2CC3CCCC(C2)C3=O)cc1S(=O)(=O)N1CCOCC1` (stereo not drawn) belongs “inactive”; to `CN(CC(=O)Nc1ccc(Cl)cc1)C(=O)CNC(=O)c1ccc2ccccc2c1`, “inactive”; to `COc1cccc(CNn2cn[nH]c2=S)c1OCc1ccccc1`, “inactive”.
On to `Cc1ccc(S(=O)(=O)N(Cc2cccc([N+](=O)[O-])c2)C(=O)N2CCN(C)CC2)cc1`, for which the Potency entry is “inactive”.
On to `CN1CCN(c2ncc3c(n2)CC(c2ccccc2F)CC3=O)CC1` (stereo not drawn), for which the Potency result is “inactive”.
The same measure for `O=C(NCCCN1CCCC1=O)c1cccc(S(=O)(=O)NCc2ccccc2)c1`: “inactive”; for `CCn1cc(C(=O)NCCC(=O)NCCO)c(=O)c2cc3c(cc21)OCO3`: “inactive”.
As to `CC(O)CN(Cc1ccc(Cl)cc1)CC(C)O` (stereo not drawn), the Potency result was “inactive”.
`O=C(O)C1CCCN(CCC=C(c2ccccc2)c2ccccc2)C1` (stereo not drawn): the Potency result is “inactive”.
Regarding `COCCNc1nc(-c2ccccc2)nc2c1oc1ccccc12`, the Potency entry was “inactive”.
In the case of `COc1cc(OC)cc(C(=O)N[C@H](C(=O)Nc2nc3ccccc3[nH]2)C(C)C)c1`, the Potency is 1.64 µM (active).
Regarding `COc1ccc(CN2C3CCCC2CC(NC(=O)c2cccc(F)c2)C3)cc1` (stereo not drawn), the Potency entry was “inactive”.
Take `CCCOc1ccc(Cn2c(O)cc(=O)[nH]c2=O)cc1`: the Potency entry is “inactive”.
On to `C#CC(CCN1CCCCC1)(OC)c1ccccc1` (stereo not drawn), for which the Potency result was “inactive”.
The same measure for `CN(C)c1nc(=Nc2cccc(Cl)c2)ss1`: 0.206 µM (active).
As for `c1ccc(NCc2cccc3ccccc23)nc1`, the Potency result is “inactive”.
As to `CCCSC(=S)NC1CCS(=O)(=O)C1` (stereo not drawn), the Potency was 16.4 µM (active).
As for `CCOc1ccc(-c2nonc2NC(=O)c2oc3ccc(CC)cc3c2C)cc1`, the Potency was 18.4 µM (active).
To `O=C(Oc1cccc(C(=S)N2CCOCC2)c1)c1cccc(Cl)c1` belongs “inactive”.
For `CC1(c2ccccc2)NC(=O)N(CC(=O)N2CC(=O)Nc3ccccc32)C1=O` (stereo not drawn), the Potency entry is “inactive”.
Consider `CCCCn1c(N)c(N(CCC(C)C)C(=O)COC(=O)c2ccc(CC)cc2)c(=O)[nH]c1=O`, for which the Potency result is “inactive”.
Turning to `COc1ccccc1-c1c(C#N)c(N)nc2c1CCC2`, the Potency result was “inactive”.
To `O=C(COc1cccc(Cl)c1)NCc1ccccc1` belongs “inactive”; to `COc1cccc(CNC(=O)C2CC(=O)N(C3CCCCCCC3)C2)c1` (stereo not drawn), “inactive”.
To `O=C(Nc1cc(C(F)(F)F)ccc1Cl)c1nc2ccccc2nc1N1CCCCC1` belongs “inactive”.
In the case of `Cc1cc(S(=O)(=O)Nc2ccc(C(=O)NCC(c3ccco3)N3CCCC3)cc2)ccc1F` (stereo not drawn), the Potency entry was “inactive”.
Take `Cc1nc2ccccc2nc(=O)c1NNc1ccc([N+](=O)[O-])cc1`: the Potency entry was “inactive”.
As to `C/C=C1\C2C=C(C)CC1(N)c1ccc(=O)[nH]c1C2` (stereo not drawn), the Potency entry was “inactive”.
To `COc1ccc(OC)c(CN2C(=O)CCC2(C)c2nnnn2Cc2ccccc2)c1` (stereo not drawn) belongs “inactive”.
With `COc1ccccc1CNS(=O)(=O)CC12CCC(CC1=O)C2(C)C` (stereo not drawn), the Potency entry is “inactive”.
Turning to `c1ccc(-c2cc(-c3nnc4sc(-c5ccccn5)nn34)[nH]n2)cc1`, the Potency is 11.6 µM (active).
`Cc1c(Cl)cccc1NC(=S)NCc1ccc2c(c1)OCO2`: the Potency result was “inactive”.
To `CC1=NNC(=O)C1CCC(=O)N/N=C\c1ccc(Cl)c(Cl)c1` (stereo not drawn) belongs “inactive”; to `COc1ccc(CCN2C(=O)C(C)=C(C)C2=O)cc1OC`, “inactive”.
`CCCNc1ncnc2sc(C)c(C)c12`: the Potency was 16.4 µM (active).
Regarding `COc1cc2ccccc2cc1C(=O)Nc1ccccc1C`, the Potency entry was “inactive”.
On to `O=C(NCC1CCCO1)/C(=C/c1ccc(Cl)cc1)NC(=O)c1ccccc1` (stereo not drawn), for which the Potency entry is “inactive”.
To `CCOC(=O)N1CCN(C(=O)c2ccc(S(=O)(=O)Nc3cccc(C(F)(F)F)c3)cc2)CC1` belongs 16.4 µM (active); to `COC(=O)c1ccc(Cc2ccccc2)o1`, “inactive”; to `O=C(Nc1ccc2nc(SCC(=O)N3CCc4ccccc43)sc2c1)c1ccccc1F`, “inactive”.
As for `COc1ccc(CCNC(=O)CCCCn2c(=O)c3ccccc3n(Cc3ccccc3C)c2=O)cc1OC`, the Potency is 20.6 µM (active).
For the compound `COc1ccccc1N1CCN(c2nc(C)cc(=O)[nH]2)CC1`, the Potency entry was “inactive”.
In the case of `CCOC(=O)c1ccc(NC(=O)c2c(NCc3ccccc3)[nH]c(=O)[nH]c2=O)cc1`, the Potency result is “inactive”.
For `CCOc1ccc(CNC(=O)c2cccc(Nc3nc4ccccc4n4nnnc34)c2)cc1OC`, the Potency entry is “inactive”.
Regarding `COc1ccc(CNC(=O)C(=O)N2CCC3(CC2)OCCN3S(=O)(=O)c2ccc(C)cc2)cc1`, the Potency entry is “inactive”.
`CCCn1nc(C(=O)NNC(=O)CCOc2ccccc2OCC)c2ccccc2c1=O`: the Potency result is “inactive”.
Turning to `C=CC1=C(C(=O)O)N2C(=O)[C@@H](NC(=O)/C(=N\OCC(=O)O)c3csc(N)n3)[C@H]2SC1`, the Potency result is “inactive”.
Turning to `NNC(=O)c1ccc(Cl)cc1Cl`, the Potency entry is “inactive”.
To `CCc1cc(-c2nnc(SCC(=O)NC3CC3)n2C)cs1` belongs “inactive”; to `COc1ccc(N2CCN(C(=O)c3cn(C)c4ccc(S(=O)(=O)N5CCOCC5)cc4c3=O)CC2)cc1`, “inactive”.
On to `Nc1ccc(C(=O)NCc2ccccc2)cc1`, for which the Potency entry was “inactive”.
With `COc1ccc2oc(=N)c(C(=O)Nc3ccc(Br)cc3)cc2c1`, the Potency entry is “inactive”.
To `CC(C)(C)c1ccc(C(=O)NCCn2c(N)c(C#N)c3nc4ccccc4nc32)cc1` belongs 23.1 µM (active); to `O=C(Nc1n[nH]c(C(F)(F)F)n1)c1cccs1`, “inactive”; to `COc1ccccc1N(CC(=O)NC1CCCC1)C(=O)C1(C)CC(=O)N=C2C=CC(C)=CN21` (stereo not drawn), “inactive”.
To `O=c1oc2ccccc2c(=O)c2ccccc12` belongs “inactive”.
The same measure for `O=C(NCC(c1ccc(Cl)cc1)N1CCOCC1)c1ccccc1F` (stereo not drawn): 16.4 µM (active); for `O=C(OCC(=O)N1CCCC1)c1ccc(Cl)nc1`: “inactive”; for `CC1=C(C(=O)Nc2cccc(C(=O)NCC(C)c3ccccc3)c2)SCCO1` (stereo not drawn): 16.4 µM (active).
In the case of `Cc1ccc(C2(C)NC(=O)N(CC(=O)N3CC(=O)Nc4ccccc43)C2=O)cc1` (stereo not drawn), the Potency entry is “inactive”.
`O=C(NCCS(=O)(=O)N1CCN(c2ccccc2)CC1)c1cc(=O)c2ccccc2o1`: the Potency result is “inactive”.
Regarding `CC(C)COc1ccc(C(=O)OCC(=O)NCCC2=CCCCC2)cc1`, the Potency result is “inactive”.
The same measure for `CNC(=O)c1cccc2nc3ccccc3nc12`: “inactive”; for `CCN(CC(=O)Nc1ccc(NC(C)=O)cc1)C(=O)C1CC(=O)N(c2ccc3c(c2)OCCO3)C1` (stereo not drawn): “inactive”; for `CN(CC(=O)O)S(=O)(=O)c1ccc2oc3ccccc3c2c1`: “inactive”.
In the case of `CC(C)(C)C1CCc2c(sc(NC(=O)c3ccccc3F)c2C(=O)N2CCCCC2)C1` (stereo not drawn), the Potency was 16.4 µM (active).
For the compound `Cc1cccc(N=C2NN=C(c3c[nH]c4ccccc34)CS2)c1`, the Potency entry is “inactive”.
To `O=C(N/N=C/c1ccoc1)c1ccc(Cl)cc1Cl` belongs “inactive”.
Consider `COc1ccc(C2CC(c3ccc(C)cc3)Nc3nc(N)nn32)cc1` (stereo not drawn), for which the Potency result was “inactive”.
The same measure for `NC(=O)c1cc(S(=O)(=O)NCCCc2ccco2)cs1`: “inactive”; for `COCCCNC(=O)C1CCN(c2ccc(N3CCOCC3)nn2)CC1`: “inactive”; for `CC(=O)Nc1sc2c(c1C(c1cccc(F)c1)N1CCN(CCO)CC1)CCCC2` (stereo not drawn): 23.1 µM (active).
For `CN(Cc1ccccc1F)C(=O)C(Cc1ccccc1)NC(=O)c1ccccc1` (stereo not drawn), the Potency was 29.1 µM (active).
`CN(c1ccccc1)S(=O)(=O)c1ccc(Cl)c(C(=O)OCC(=O)N2CCOCC2)c1`: the Potency result is “inactive”.
As for `COC(=O)C[C@H]1C[C@@H]2c3cc(N(C)C)ccc3O[C@@H]2[C@H](CO)O1`, the Potency entry was “inactive”.
Take `Cc1ccc(S(=O)(=O)N2CCN(C(=O)c3ccc(-n4cncn4)c([N+](=O)[O-])c3)CC2)cc1`: the Potency entry was “inactive”.
On to `CC(C)Cc1nnc(NC(=O)CCNC(=O)c2ccccc2Cl)s1`, for which the Potency entry was “inactive”.
In the case of `COc1cccc(NC(=O)C(Sc2nc3ccccc3c(=O)n2CC(C)C)c2ccccc2)c1` (stereo not drawn), the Potency entry was “inactive”.
Turning to `Cc1ccc(-c2cc(C(=O)NC3CCN(Cc4ccccc4)CC3)c3ccccc3n2)cc1`, the Potency was 14.6 µM (active).
Turning to `CSc1ncnc2c1ncn2CC(=O)C1CCC2C3CCC4=CC(=O)CCC4(C)C3CCC12C` (stereo not drawn), the Potency is 5.8 µM (active).
Consider `O=C1CC[C@@H]2CC3(C[C@@H]4CCN1[C@H]24)Nc1cc([N+](=O)[O-])ccc1NC3=NC1CCCCC1` (stereo partly drawn), for which the Potency entry was “inactive”.
Regarding `CCNC(=O)Nc1ccc(S(=O)(=O)Nc2cnc(C)nc2C)cc1`, the Potency result is “inactive”.
Consider `COc1cccc(NC(=O)c2ccc(Cn3cc([N+](=O)[O-])cn3)o2)c1`, for which the Potency result is “inactive”.
On to `CC(=O)Nc1ccc(S(=O)(=O)Oc2ccc(Br)cc2C(=S)N2CCOCC2)cc1`, for which the Potency entry was “inactive”.
The same measure for `O=C(NC(c1ccccc1)c1ccccc1)N1CCN(CCO)CC1`: “inactive”; for `O=S(=O)(/N=C(/Nc1ccccc1)c1ccccc1)c1cccs1`: “inactive”.
With `CC(C)NC(=O)c1nn(-c2ccccc2F)nc1CO`, the Potency entry was “inactive”.
To `CCN(CC(=O)NCc1cccs1)S(=O)(=O)c1ccc(NC(C)=O)cc1` belongs “inactive”; to `CCc1ccc(NC(=O)Cn2nc(C)c([N+](=O)[O-])c2C)cc1`, “inactive”.
Take `COc1ccc([C@H]2N[C@]3(CCCN(CC4CCCCC4)C3=O)[C@H]3C(=O)N(C)C(=O)[C@@H]23)cc1`: the Potency result is “inactive”.
`CC(=O)Nc1cccc(-c2ccnc3c2CC(C)(C(=O)NCc2ccccc2)O3)c1` (stereo not drawn): the Potency is 0.82 µM (active).
The same measure for `COc1ccc(-c2nc(SCC(=O)N3CCCC3)n[nH]2)cc1`: “inactive”; for `CCN(CC)c1nc(-c2ccccc2)cc(C(F)(F)F)c1C#N`: “inactive”; for `COc1cccc(N(CC(=O)NCc2ccccc2)C(=O)CCC(=O)Nc2nccs2)c1`: “inactive”.
In the case of `COc1ccccc1OCCCC(=O)Nc1ccc2c(c1)OCCO2`, the Potency entry is “inactive”.
